Screens from PubChem.
CF NFkB inh: inhibitors of PAF-induced NF-kB signaling, primary screen, cell-based, GFP fluorescence, uHTS. KKLEB NF-kB-GFP reporter, GFP fluorescence overnight. inhibition, % at 5 µM. actives 0.86% (n = 360,000). AID 588850, 2011;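 active means at least 50% inhibition at 5 µM, scaled per plate between neutral and stimulator controls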;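 further: PAF is a Pseudomonas aeruginosa culture filtrate used as stimulus; plate controls were PAF-stimulated DMSO wells for no effect and unstimulated DMSO wells for full effect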
TWEAK Fn14 block: inhibitors of TWEAK-Fn14 signaling, primary screen, luciferase reporter cells, uHTS | TWEAK-stimulated Fn14 reporter cells, luciferase luminescence, 8 h | actives 2% (n = 360,000) | inhibition, % at 10 µM; in the data active means inhibition above about 50%
KKLEB cytotox: cytotoxicity in KKLEB CF airway cells, primary screen, cytotoxicity control for CF NF-kB inhibitor project, cell-based, uHTS, fluorescence assay plates. KKLEB CF airway cells viability, ATPlite luminescence, overnight; hits give low values; cells stimulated with P. aeruginosa culture filtrate. activity change (cytotoxicity), % at 5 µM. actives 0.36% (n = 360,000);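 active means corrected activity change at or below -50% at 5 µM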
EWS-Fli block: EWS/Fli-driven NR0B1 reporter inhibitors, primary screen, A673 cells, NR0B1 luciferase, luminescence, MLPCN library; actives 0.67% (n = 350,000); inhibition, % at 12.6 µM; AID 651661, 2012; viability-normalised;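 active means mean inhibition of at least 50% after viability correction, with every replicate also passing that limit; inconclusive means mean reaches 50% but only one of two replicates passes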;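 further: firefly luciferase signal divided by Alamar Blue viability fluorescence both relative to DMSO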
LGR2 inh: inhibitors of bursicon-induced LGR2 CRE-luciferase signal, primary screen, cell-based, HEK293, CRE-luciferase reporter, bursicon stimulation; Drosophila bursicon receptor LGR2 (rickets); bursicon-stimulated, 4 h; inhibition, % at 9.99 µM; actives 0.35% (n = 380,000); AID 720647, 2013;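 active means drop in luminescence signal, shown as inhibition above about 50% in the replicate tests, limit read from the data, passing the limit was not always enough; inconclusive means probably only some replicates passing the limit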;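 further: agonist challenge used bursicon conditioned medium at about half maximal strength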
TROY signal inh: inhibitors of TROY-driven NF-kB signaling, primary screen, Q293 LMP1-TROYcd cells, NF-kB luciferase, uHTS | AID 1347056, 2019 | inhibition, % at 10 µM | actives 0.98% (n = 360,000) | Q293 LMP1-TROYcd NF-kB luciferase reporter, 4 h;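 active means compounds whose plate-normalised and pattern-corrected inhibition of the luciferase reporter signal at the single screening dose is 50% or more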
CF NFkB conf: inhibitors of PAF-induced NF-kB signaling, retest, confirmation, cell-based, GFP fluorescence, single concentration. shares compounds with CF NFkB inh. AID 602472, 2012. actives 64% (n = 1,300). KKLEB CF airway cells, overnight. inhibition, % at 5 µM; in the data active means inhibition above about 40%;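 further: stimulus PAF is a Pseudomonas aeruginosa filtrate and not platelet activating factor; plate controls were DMSO wells with stimulus for no effect and unstimulated DMSO wells for full effect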
* marks the source's active call; other numbers are inactive results; ? = inconclusive; nt = no result shown. This is a sample that favours compounds with a hit; in the whole collection about 2.6% have one here.

SMILES	CF NFkB inh	TWEAK Fn14 block	KKLEB cytotox	EWS-Fli block	LGR2 inh	TROY signal inh	CF NFkB conf
CCOc1cc2c(cc1O)C(=NO)CC1C2CCC2(C)C(O)CCC12 (stereo unspecified)	52*	17	-28	42	8	12	75*
CC(=O)Nc1cccc(-c2ccnc3c2CC(C)(C(=O)NCc2cccc(Cl)c2)O3)c1 (stereo unspecified)	-27	-8	14	20	-15	21	nt
COc1ccc(-c2cc(=O)oc3cc(OC(=O)C4CCCCC4)c(Cl)cc23)cc1	88*	84*	-16	10	33	58*	93*
CNC(=O)C[C@@H]1CC[C@H]2[C@H](COc3ccc(NC(=O)c4cccs4)cc3C(=O)N2C)O1	nt	nt	nt	-15	10	nt	nt
CC(C)NC(=O)N(C)C[C@H]1Oc2cc(C#C[C@H](C)O)ccc2S(=O)(=O)N([C@H](C)CO)C[C@@H]1C	nt	nt	nt	-2	-12	nt	nt
C[C@H]1CCCCO[C@@H](CN(C)C(=O)CCCN(C)C)[C@@H](C)CN([C@@H](C)CO)C(=O)c2cc(NC(=O)Nc3ccc(F)cc3)ccc2O1	nt	nt	nt	-9	-1	nt	nt
S=c1[nH]nc(-c2ccncc2)n1/N=C/C(Cl)=C\c1ccccc1	73*	81*	-13	-47	-27	22	78*
Cc1cc(C)c(O)c(CN(C)Cc2cc(Cl)cc(Cl)c2O)c1	60*	14	-27	-12	11	47	75*
Oc1ccc(C[C@H]2CNC(=S)N2CC2CCCN2C[C@H](Cc2ccc(O)cc2)N2C[C@H](Cc3ccc(O)cc3)N(CC3CCCCC3)C2=S)cc1 (stereo partly specified)	59*	96*	-13	12	9	45	59*
C[C@H]1CCC[C@]2(C)C[C@H]3OC(=O)C(CN4CCCCCC4)[C@H]3C=C12 (stereo partly specified)	74*	73*	-22	8	37	-2	40
CC(=O)N1CCN(c2ccc(NC(=O)c3ccc([N+](=O)[O-])o3)cc2Cl)CC1	62*	29	-27	50	26	8	8
COc1ccc(C(=O)/C=C2/C(=O)Nc3ccccc32)c(OC)c1	84*	-4	-40	59*	?	38	29
Oc1ccc(-c2cn3ccccc3n2)cc1O	4	2	-11	-22	-25	-69	nt
Cn1ccc2c(N3c4ccccc4CCc4ccccc43)cc3c(c21)C1CCC3O1 (stereo unspecified)	85*	-4	-17	-13	-26	-16	15
COc1ccc(NC(=O)CSc2nnc(C3CC3)n2-c2ccccc2)cc1	4	-12	-9	nt	nt	-23	nt
Cc1ccc(-c2cccc(C(=O)NCc3ccccc3)n2)c2ccccc12	53*	-9	-13	7	-14	2	31
Cc1noc(C)c1NC(=O)Nc1ccc2c(c1)C(=O)N([C@@H](C)CO)C[C@@H](C)[C@@H](CN(C)C(=O)Nc1ccc(F)cc1)OCCCC[C@@H](C)O2	nt	nt	nt	-3	1	nt	nt
Cc1ccc(C(=O)COC(=O)c2cc(Cl)ccc2O)cc1[N+](=O)[O-]	52*	31	-14	nt	5	1	47*
COc1ccc(S(=O)(=O)Nc2ccc3c(c2)C(=O)N([C@H](C)CO)C[C@@H](C)[C@H](CN(C)S(=O)(=O)c2ccccc2)OCCCC[C@@H](C)O3)cc1	nt	nt	nt	32	-2	nt	nt
CCOC(=O)c1c(C)c2c(=O)[nH]cnc2n1-c1ccccc1	56*	63*	-5	-16	3	42	66*
CC(=O)OCCCNc1cc(Sc2ccc(Cl)cc2)c2nonc2c1[N+](=O)[O-]	70*	79*	-8	-1	?	51*	53*
CC(C)(C)/C(O)=C(/C#N)c1nc2ccccc2[nH]1	1	25	8	nt	nt	7	nt
Cc1c(Cc2ccccc2)sc(/N=C/c2c(O)ccc3ccccc23)c1C(N)=O	5	42	2	nt	nt	24	nt
CC(c1ccccc1)N1C(=O)c2ccc(C(=O)Nc3ccc(Br)cc3C(=O)O)cc2C1=O (stereo unspecified)	60*	10	-4	-1	4	64*	44*
COC(=O)c1ccccc1NC(=O)c1noc2c1CCCC2	-5	-39	3	nt	nt	-36	nt
SMILES	CF NFkB inh	TWEAK Fn14 block	KKLEB cytotox	EWS-Fli block	LGR2 inh	TROY signal inh	CF NFkB conf
O=C(NCCN1CCN(c2ccccc2)CC1)c1cccc(Br)c1	52*	13	-14	nt	2	21	53*
CCn1c(Oc2ccccc2F)nc2c1c(=O)n(C)c(=O)n2C	56*	73*	-4	-3	7	30	83*
CCCCCCCCn1c(=O)c(C(=O)OC)c(N)c2ccccc21	-24	47	8	10	15	40	nt
CCC(C)Oc1cc(-c2ccnc(Nc3cccc(Cl)c3)n2)ccn1 (stereo unspecified)	99*	91*	-42	25	84*	44	105*
CCC(C)(C)C1CCc2[nH]nc(C(=O)NCC3CC3)c2C1 (stereo unspecified)	21	-16	6	-34	5	-22	nt
CO[C@@H]1CN(C)C(=O)c2ccc(NS(=O)(=O)c3ccccc3)cc2OC[C@H](C)N(Cc2nccs2)C[C@H]1C	nt	nt	nt	0	-1	nt	nt
CC(=O)Oc1ccc(N(C(C)=O)S(=O)(=O)c2ccc(Cl)cc2)c2ccccc12	86*	9	-12	-10	-20	3	70*
C[C@H](CO)N1C[C@H](C)[C@H](CN(C)Cc2ccccc2)Oc2ncc(C#CCc3ccccc3)cc2C1=O	nt	nt	nt	11	4	nt	nt
COc1ccc(-c2cc(C(F)(F)F)nc(S(=O)(=O)CCC(=O)N3CCOCC3)n2)cc1	79*	75*	-36	nt	nt	49	47*
Cc1ccc(NC(=O)COC(=O)c2ccco2)cc1	-30	-26	1	3	-4	-39	nt
COc1ccc(S(=O)(=O)N(C)CC(=O)NCc2ccc3c(c2)OCO3)cc1	-11	22	0	-5	-4	-3	nt
O=c1[nH]nc(Sc2ncnc3sccc23)n1CCc1ccccc1	54*	57*	-21	nt	nt	22	45*
CCCNC(=O)N1CC2(CN(CC3CCOCC3)C2)c2c(n(C)c3cc(OC)ccc23)[C@@H]1CO	nt	nt	nt	-7	0	nt	nt
